esBAF inh = Bmi1 luciferase reporter increase in mESCs, primary screen, esBAF inhibitor project, mouse ES cells, Bmi1 luciferase knock-in, single point; actives 2% (n = 350,000); 24 h; 100% = twice the neutral-well signal; reporter increase, % at 12.5 µM; in the data active means activation above about 40%;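 further: a rise in the Bmi1 reporter signal indicates esBAF inhibition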
Vif imaging = HIV Vif self-association inhibitors, primary screen, imaging, HEK293T, single point | HEK293T cells, Vif self-association by quenched fluorescence, 24 h | inhibition, % at 7.49 µM | actives 0.35% (n = 340,000) | AID 602346, 2012; in the data active means inhibition above about 50%, passing the limit was not always enough
HSF1 inhib = HSF1 inhibitors in luciferase reporter cells, primary screen, cell-based, NIH3T3, luminescence; activity change, negative = inhibition, % at 7.5 µM (by protocol); NIH3T3-HGL HSE-luciferase, MG132-induced, luminescence 8 h; stronger effect = lower value; actives 0.77% (n = 300,000); AID 2098, 2009;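 active means more than half of replicate wells show activity change below -50%, luminescence cut by over half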;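 further: luciferase reports HSF-1 transcriptional activity via heat shock element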
HSF-1 act = HSF-1 activators, primary screen, NIH3T3-HGL cells, MG132 stress, luminescence, single point; NIH3T3-HGL HSF-1 luciferase reporter, 8 h; 100% = twice DMSO control signal; activation, % at 9 µM; actives 1.7% (n = 300,000); AID 504408, 2011;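 active means mean replicate activation of at least 50% with a set share of replicates each reaching 50%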
Hits are given with their value; . = inactive; ? = inconclusive; / = not tested or not shown. Sampled rows, rich in hits. Any-hit rate of the full collection: about 3.4%.

SMILES	esBAF inh	Vif imaging	HSF1 inhib	HSF-1 act
CC1CCN(c2oc(-c3ccccc3Cl)nc2C#N)CC1	53.0	?	.	.
COc1ccc(S(=O)(=O)N(C)C[C@@H]2Oc3ccc(NS(=O)(=O)c4ccc(F)cc4)cc3CC(=O)N([C@H](C)CO)C[C@@H]2C)cc1	.	/	/	/
CN(CCOc1ccccc1)C(=O)c1ccc2c(c1)OCO2	43	.	/	/
O=C(c1ccco1)N1CCN(Cc2ccc(Cl)cc2)CC1	.	.	.	.
Cc1cc(-c2nnc(-c3cc4ccccc4oc3=O)o2)c(C)n1-c1ccccc1	54	.	.	.
C[C@H](CO)N1C[C@H](C)[C@H](CN(C)S(=O)(=O)c2ccc(F)cc2)Oc2c(NC(=O)c3cnccn3)cccc2C1=O	.	/	/	/
CCc1ccc(Oc2cc(C)nc(N)n2)cc1	61	/	.	.
CC1(CC(=O)N/N=C/c2cc(Br)c(O)cc2O)OCCO1	.	.	.	.
CCOC(=O)/C=C/C(=O)Nc1cccc([N+](=O)[O-])c1	/	.	.	.
COc1ccc(C2NC(=S)NC3=C2CCCC3=C2SCCS2)cc1 (configuration not stated)	.	56	-56	.
O=C(CSc1ncnc2c1nnn2Cc1ccc(F)cc1)NCC1CCCO1 (configuration not stated)	/	.	.	63
CC1=CC(=O)C=C(C)C1=NOC(=O)/C=C\c1ccccc1	/	.	.	65
Clc1ccsc1-c1ccc2ccccc2n1	49	.	.	.
O=C(OCN1C(=O)c2ccccc2C1=O)c1ccccc1	.	.	.	75.4
COc1ccc(-c2cc(-c3ccccc3)n[nH]2)c(O)c1	83.4	.	.	.
Cc1nnc(N/N=C\c2ccc(-c3ccccc3[N+](=O)[O-])o2)n1N	/	.	.	79.7
C[C@@H]1CCCCO[C@H](CN(C)Cc2ccccc2)[C@H](C)CN([C@@H](C)CO)C(=O)c2cc(NC(=O)C3CCCCC3)ccc2O1	.	/	/	/
C[C@@H]1CN([C@H](C)CO)C(=O)Cc2cc(NS(=O)(=O)c3cccs3)ccc2O[C@H]1CN(C)Cc1ccc(C(F)(F)F)cc1	.	/	/	/
CCOC(=O)c1cnc2ccc(C(=O)OC)cc2c1NCCCN1CCOCC1	.	.	-83	.
COC(=O)C[C@@H]1C=C[C@H](NS(=O)(=O)c2ccccc2F)[C@H](CO)O1	.	/	/	/
COc1ccccc1S(=O)(=O)N[C@@H]1CC[C@@H](CCNC(=O)C2CCCC2)O[C@@H]1CO	.	/	/	/
CC(=O)N=c1sccn1CC(=O)c1ccc([N+](=O)[O-])cc1	/	.	.	58
N#CCc1nc(CSc2nc3ccccc3o2)cs1	102	.	.	.
CCOC(=O)C1=C(C)Nc2nc3ccccc3n2C1c1ccncc1 (configuration not stated)	.	.	.	79.6
C[C@@H]1CN([C@@H](C)CO)C(=O)c2cc(NS(=O)(=O)c3cccs3)ccc2O[C@@H]1CN(C)Cc1ccc(Cl)c(Cl)c1	.	/	/	/
SMILES	esBAF inh	Vif imaging	HSF1 inhib	HSF-1 act
CN(C)/C=C1/C(=O)N(c2ccc([N+](=O)[O-])cc2)N=C1c1ccccc1	/	/	.	55.9
Cc1cc(F)ccc1NC(=O)CCc1c(C)nn(-c2ccc(N3CCCCC3)nn2)c1C	.	.	.	.
CCOC(=O)c1sc(=NC(=O)c2cccs2)n(C)c1C	.	.	.	52.9
COC(=O)c1ccc2nc(Nc3nc4ccc(F)cc4s3)sc2c1	.	.	-89.3	.
C[C@@H]1CN([C@@H](C)CO)C(=O)Cc2cc(NS(=O)(=O)c3cn(C)cn3)ccc2O[C@@H]1CN(C)S(=O)(=O)c1ccccc1	.	/	/	/
Nc1nc(COc2ccc3ccccc3c2)cs1	59	.	.	.
Cc1csc(NC(=O)c2oc3ccccc3c2C)n1	?	.	.	.
O=C(CCCN1C(=O)S/C(=C\C=C\c2ccccc2)C1=O)Nc1ccc(C(=O)O)cc1	.	.	.	.
C[C@@H]1CN([C@H](C)CO)C(=O)c2cc(NS(=O)(=O)c3cccs3)ccc2O[C@@H]1CN(C)S(=O)(=O)c1cccs1	.	/	/	/
CC(C)N(CCC(=O)c1ccc2ccccc2c1)Cc1ccccc1	.	.	/	/
CSc1nnc(-c2ccc(Cl)cc2Cl)o1	51	.	.	.
N#C/C(=C/c1ccco1)c1nc2ccccc2s1	/	.	.	100
Cc1nc2ccc(NC(=O)CSc3ccccc3)cc2s1	54	.	/	/
c1ccc(-c2cc3cc4c(cc3cn2)OCO4)cc1	.	.	/	/
COc1ccc(NC(=O)N(C)C[C@@H]2Oc3ccc(NS(=O)(=O)c4ccccc4)cc3C(=O)N([C@@H](C)CO)C[C@@H]2C)cc1	.	/	/	/
Cc1ccccc1S(=O)(=O)NCC[C@@H]1CC[C@@H](NC(=O)Nc2cccc(Cl)c2)[C@@H](CO)O1	.	/	/	/
Cc1ccc(S(=O)(=O)N(C)C[C@H]2OCc3cnnn3CCCC(=O)N([C@H](C)CO)C[C@@H]2C)cc1	.	/	/	/
COc1cccc(-c2ccc3c(c2)[C@H]2[C@H](CCN2S(=O)(=O)c2ccccc2C)[C@@H](CO)N3C)c1	.	/	/	/
O=C(Oc1cccc2cccnc12)c1ccc(Br)o1	.	.	.	66
C[C@H]1CN([C@@H](C)CO)S(=O)(=O)c2ccc(-c3ccncc3)cc2O[C@@H]1CN(C)C(=O)c1ccc2c(c1)OCO2	.	/	/	/
COC(=O)CSc1nc(C2CC2)cc(C(F)(F)F)c1C#N	.	79.0	.	.
Cc1onc(-c2ccccc2Cl)c1C(=O)N1CCN(C)CC1	.	50.7	.	.
O=c1oc2ccccc2cc1-c1nc(-c2ccccc2)no1	.	.	.	63
O=C(COc1ccccc1)n1nc(-c2ccc(Cl)cc2)nc1NCc1ccco1	65.7	.	.	.
Cc1cc(Br)ccc1NC(=O)CNC(=O)CN(C)Cc1nc2ccccc2c(=O)[nH]1	.	.	.	.
SMILES	esBAF inh	Vif imaging	HSF1 inhib	HSF-1 act
c1ccc(CSc2nnc3ccc(-c4ccco4)nn23)nc1	.	.	.	.
N#C/C(=C/c1ccc(Sc2nc3ccccc3[nH]2)o1)c1cccc(F)c1	.	.	.	.
CCCC#Cc1cnc2c(c1)C(=O)N([C@@H](C)CO)C[C@H](C)[C@@H](CN(C)S(C)(=O)=O)O2	.	/	/	/
Oc1ccc(C2C(c3ccccc3)=NN=C(c3ccccc3F)N2O)c(O)c1 (configuration not stated)	/	.	.	.
Cc1cccc(-n2cc(-c3ccc([N+](=O)[O-])cc3)[nH]c2=S)c1	.	.	.	71
Cn1nc([N+](=O)[O-])c(C(C#N)c2nc3ccccc3n2C)c(Cl)c1=O (configuration not stated)	/	.	.	61
Cc1ccccc1NC(=O)c1cc(=O)c2ccccc2o1	.	.	.	.
C[C@@H]1CCCCO[C@H](CN(C)S(=O)(=O)c2ccccc2)[C@@H](C)CN([C@H](C)CO)C(=O)c2cc(NC(=O)CCCN(C)C)ccc2O1	.	/	/	/
Cc1cnc(C(=O)Nc2ccccc2-n2cccc2)cn1	.	.	-60	.
O=c1oc(-c2ccc(Br)cc2)nc2ccccc12	45.6	.	.	.
CN1C(=O)c2cc(NC(=O)Nc3ccccc3F)ccc2OC[C@@H]2O[C@H](CC(=O)O)CC[C@H]21	.	/	/	/

High-throughput results (PubChem BioAssay)
